According to PubChem BioAssay (NCI):
This is part of a sample that, as a whole, favours compounds with a hit. Of some 79,000 tested, about 15% had one in any assay. Calls of active or inactive are those of the source. No stated cut-off is given here; in the data, active means growth inhibition above about 70%; inactive means the rest.

Legend:
[1] = NCI Yeast Anticancer Drug Screen. Data for the wt1 strain (AID 149);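 further: 0% = growth of vehicle-treated wt1 cultures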; details: S. cerevisiae wt1 strain (SPY 50644) growth inhibition, hits give high values
In short: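 Compounds are added to wt1 yeast cultures. Growth is then measured. Inhibition is expressed relative to vehicle-treated controls.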

[2] = NCI Yeast Anticancer Drug Screen. Data for the rad50EPP+ strain (AID 151);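 further: 0% = growth of vehicle-treated control cultures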; details: S. cerevisiae rad50 mutant strain, hits give high values
In short: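 One strain with a rad50 alteration (rad50EPP+) was compound-treated, its growth then compared to that of vehicle controls.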

[3] = NCI Yeast Anticancer Drug Screen. Data for the mgt1 strain (AID 153); details: S. cerevisiae mgt1 mutant growth inhibition, hits give high values
In short: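 After exposure of the mgt1 yeast mutant to compound, growth was measured and reported as inhibition compared with vehicle controls.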

[4] = NCI Yeast Anticancer Drug Screen. Data for the rad50 strain (AID 155);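 further: 0% = growth of vehicle-only cultures of the same strain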; details: S. cerevisiae rad50 strain growth inhibition, hits give high values
In short: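 Inhibition values express reduced yeast growth in compound-treated cultures relative to vehicle-treated controls.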

[5] = NCI Yeast Anticancer Drug Screen. Data for the rad14 strain (AID 159);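 further: 0% = growth of vehicle-treated control cultures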; details: S. cerevisiae rad14 strain growth inhibition, hits give high values
In short: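 A mutant yeast strain defective in DNA damage repair is treated with compound; inhibition of its growth is scored against untreated, vehicle-exposed cultures.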

[6] = NCI Yeast Anticancer Drug Screen. Data for the sgs1 mgt1 strain (AID 161);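 further: 0% = growth of cultures given vehicle only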; details: S. cerevisiae sgs1 mgt1 strain, hits give high values
In short: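 Mutant yeast exposed to compound; growth scored against vehicle-only wells.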

[7] = NCI Yeast Anticancer Drug Screen. Data for the CLN2oe strain (AID 163);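 further: 0% = growth of vehicle-only control cultures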; details: S. cerevisiae CLN2oe strain, hits give high values
In short: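 Here, growth inhibition in a cell-cycle-altered yeast strain after compound exposure was quantified against vehicle control growth.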

[8] = NCI Yeast Anticancer Drug Screen. Data for the cln2 rad14 strain (AID 165);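 further: 0% = growth equal to vehicle treated cultures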; details: S. cerevisiae cln2 rad14 strain, hits give high values
In short: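 Growth of compound-exposed yeast (cln2 rad14 genotype) measured and expressed as inhibition relative to vehicle.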

[9] = NCI Yeast Anticancer Drug Screen. Data for the bub3 strain (AID 167); details: S. cerevisiae bub3 mutant strain, hits give high values
In short: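 Steps: expose the mutant yeast strain to compound; grow alongside vehicle-treated cultures; measure growth; express inhibition against the vehicle cultures.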

[10] = NCI Yeast Anticancer Drug Screen. Data for the wt2 strain (AID 169);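 further: 0% = growth of vehicle-treated yeast cultures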; details: S. cerevisiae wt2 strain growth inhibition, hits give high values
In short: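 Genetically defined yeast strains from a DNA-repair/cell-cycle panel were used. Compound-exposed yeast growth was measured, and the inhibition was calculated relative to vehicle treatment.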

[11] = NCI Yeast Anticancer Drug Screen. Data for the mlh1 strain (AID 171);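 further: 0% = growth of vehicle-treated control cultures of the same strain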; details: S. cerevisiae mlh1 strain growth inhibition, hits give high values
In short: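 Here the genetically defined yeast mutant is grown with each compound, and the extent to which its growth falls below that of vehicle-exposed cells is reported.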

[12] = NCI Yeast Anticancer Drug Screen. Data for the sgs1 strain (AID 173);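 further: 0% = growth of vehicle-only control cultures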; details: S. cerevisiae sgs1 mutant, hits give high values
In short: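 Relative growth inhibition, referenced to vehicle, was determined in a yeast strain with a defined alteration affecting DNA damage repair or cell cycle control after compound exposure.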

[13] = NCI Yeast Anticancer Drug Screen. Data for the mlh1 rad18 strain (AID 175); details: S. cerevisiae mlh1 rad18 strain growth inhibition, hits give high values
In short: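 In this whole-cell yeast screen, a strain with altered DNA damage repair is challenged with compound, and its growth is measured against matched vehicle-treated controls.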

[14] = NCI Yeast Anticancer Drug Screen. Data for the rad18 strain (AID 177); details: S. cerevisiae rad18 mutant growth inhibition, hits give high values
In short: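 Screen uses a yeast strain with a defined lesion in DNA damage repair; compound effect is read as loss of growth compared to untreated vehicle cultures.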

[15] = NCI Yeast Anticancer Drug Screen. Data for the mec2-1 strain (AID 157); details: S. cerevisiae mec2-1 strain, hits give high values
In short: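 Test agents were screened against the mec2-1 yeast strain, with defined DNA repair or cell cycle alteration. Growth was scored as inhibition against vehicle-only controls.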

[16] = at 5.0 µM (retest, dose inferred, filed as 0.5)
[17] = at 50.0 µM (retest, dose inferred, filed as 5.0)

Measured: growth inhibition

O=S(=O)(O)c1ccc2c(N=Nc3c(O)ccc4ccccc34)cccc2c1
inactive: [1]; at 1.2 µM 0% | [1]; at 3.7 µM 1% | [1]; at 11.0 µM 21% | [1]; at 33.0 µM 50% | [2]; at 1.2 µM -3% | [2]; at 3.7 µM -1% | [2]; at 11.0 µM 17% | [2]; at 33.0 µM 35% | [2]; at 100.0 µM 39% | [3]; at 1.2 µM 0% | [3]; at 3.7 µM 0% | [3]; at 11.0 µM 12% | [3]; at 33.0 µM 37% | [3]; at 100.0 µM 66% | [4]; at 1.2 µM 4% | [4]; at 3.7 µM 14% | [4]; [16] 26% | [4]; at 11.0 µM 56% | [5]; at 1.2 µM 1% | [5]; at 3.7 µM 1% | [5]; at 11.0 µM 20% | [5]; at 33.0 µM 40% | [6]; [16] -1% | [7]; at 1.2 µM -1% | [7]; at 3.7 µM -4% | [7]; at 11.0 µM -3% | [7]; at 33.0 µM 14% | [8]; [16] 0% | [8]; [17] -11% | [8]; at 50.0 µM 32.5% | [9]; at 1.2 µM -2% | [9]; at 3.7 µM -1% | [9]; [16] 0% | [9]; at 11.0 µM 23% | [9]; at 33.0 µM 59% | [9]; [17] 55% | [10]; at 1.2 µM -1% | [10]; at 3.7 µM 0% | [10]; at 11.0 µM 13% | [10]; at 33.0 µM 37% | [11]; at 1.2 µM 4% | [11]; at 3.7 µM 4% | [11]; at 11.0 µM 17% | [11]; at 33.0 µM 4% | [12]; at 1.2 µM 2% | [12]; at 3.7 µM 11% | [12]; at 11.0 µM 47% | [12]; at 33.0 µM 67% | [13]; [16] 9% | [14]; at 1.2 µM 4% | [14]; at 3.7 µM 33%
active: [1]; at 100.0 µM 71% | [4]; at 33.0 µM 71% | [4]; [17] 82% | [4]; at 50.0 µM 91.8% | [4]; at 100.0 µM 85% | [5]; at 100.0 µM 80% | [6]; [17] 70% | [6]; at 50.0 µM 83.2% | [7]; at 100.0 µM 74% | [9]; at 50.0 µM 93.8% | [9]; at 100.0 µM 75% | [10]; at 100.0 µM 74% | [11]; at 100.0 µM 70% | [12]; at 100.0 µM 77% | [13]; [17] 80% | [13]; at 50.0 µM 87.9% | [14]; at 11.0 µM 77% | [14]; at 33.0 µM 87% | [14]; at 100.0 µM 92%

CCCC(=O)OC(OC(=O)CCC)c1ccc([N+](=O)[O-])o1
inactive: [1]; at 1.2 µM -3% | [1]; at 3.7 µM -2% | [1]; at 11.0 µM -1% | [1]; at 33.0 µM 2% | [1]; at 100.0 µM 11% | [2]; at 1.2 µM 2% | [2]; at 3.7 µM 15% | [2]; at 11.0 µM 46% | [4]; at 1.2 µM -2% | [4]; at 3.7 µM -1% | [4]; [16] 22% | [4]; at 11.0 µM 10% | [4]; at 33.0 µM 47% | [4]; [17] 34% | [4]; at 50.0 µM 63.9% | [15]; at 1.2 µM -4% | [15]; at 3.7 µM -1% | [15]; [16] 17% | [15]; at 11.0 µM 2% | [15]; at 33.0 µM 5% | [15]; [17] 8% | [15]; at 50.0 µM -1.45% | [15]; at 100.0 µM 20% | [5]; at 1.2 µM -6% | [5]; at 3.7 µM -4% | [5]; at 11.0 µM 1% | [5]; at 33.0 µM 7% | [5]; at 100.0 µM 26% | [6]; [16] 14% | [6]; [17] 55% | [6]; at 50.0 µM 53.4% | [7]; at 1.2 µM -1% | [7]; at 3.7 µM -8% | [7]; at 11.0 µM -10% | [7]; at 33.0 µM -5% | [7]; at 100.0 µM 8% | [8]; [16] 1% | [8]; [17] 8% | [8]; at 50.0 µM 12.1% | [9]; at 1.2 µM -4% | [9]; at 3.7 µM -5% | [9]; [16] 2% | [9]; at 11.0 µM -4% | [9]; at 33.0 µM -3% | [9]; [17] 7% | [9]; at 50.0 µM 14.4% | [9]; at 100.0 µM 3% | [10]; at 1.2 µM -3% | [10]; at 3.7 µM -3% | [10]; at 11.0 µM -3% | [10]; at 33.0 µM 1% | [10]; at 100.0 µM 11% | [11]; at 1.2 µM -5% | [11]; at 3.7 µM -2% | [11]; at 11.0 µM 0% | [11]; at 33.0 µM 7% | [11]; at 100.0 µM 20% | [12]; at 1.2 µM -1% | [12]; at 3.7 µM 1% | [12]; at 11.0 µM 7% | [12]; at 33.0 µM 21% | [12]; at 100.0 µM 61% | [13]; [16] 22% | [13]; at 50.0 µM 35.1% | [14]; at 1.2 µM 1% | [14]; at 3.7 µM 14% | [14]; at 11.0 µM 42%
active: [2]; at 33.0 µM 83% | [2]; at 100.0 µM 93% | [4]; at 100.0 µM 83% | [13]; [17] 71% | [14]; at 33.0 µM 85% | [14]; at 100.0 µM 94%

CCCCCCCCCC/C=C\CC(=O)O
inactive: [1]; at 1.2 µM -1% | [1]; at 3.7 µM -2% | [1]; at 11.0 µM -3% | [1]; at 33.0 µM 2% | [2]; at 1.2 µM -4% | [2]; at 3.7 µM 3% | [2]; at 11.0 µM 11% | [2]; at 33.0 µM 22% | [2]; at 100.0 µM 47% | [3]; at 1.2 µM -3% | [3]; at 3.7 µM -2% | [3]; at 11.0 µM -2% | [3]; at 33.0 µM 28% | [4]; at 1.2 µM 0% | [4]; at 3.7 µM -1% | [4]; [16] -1% | [4]; at 11.0 µM 17% | [4]; at 33.0 µM 18% | [4]; at 50.0 µM -10.8% | [15]; at 1.2 µM -3% | [15]; at 3.7 µM 0% | [15]; [16] 5% | [15]; at 11.0 µM 1% | [15]; at 33.0 µM 8% | [15]; at 50.0 µM -0.8% | [5]; at 1.2 µM 0% | [5]; at 3.7 µM 1% | [5]; at 11.0 µM 9% | [5]; at 33.0 µM 33% | [8]; [16] 7% | [8]; [17] 14% | [8]; at 50.0 µM 9.65% | [9]; at 1.2 µM -2% | [9]; at 3.7 µM -4% | [9]; [16] 1% | [9]; at 11.0 µM -8% | [9]; at 33.0 µM -3% | [9]; [17] 1% | [9]; at 50.0 µM 36.1% | [10]; at 1.2 µM -2% | [10]; at 3.7 µM 6% | [10]; at 11.0 µM -3% | [10]; at 33.0 µM 3% | [11]; at 1.2 µM 0% | [11]; at 3.7 µM -4% | [11]; at 11.0 µM -3% | [11]; at 33.0 µM 11% | [12]; at 1.2 µM -3% | [12]; at 3.7 µM -2% | [12]; at 11.0 µM 2% | [12]; at 33.0 µM 31% | [13]; [16] 4% | [13]; at 50.0 µM -21.2% | [14]; at 1.2 µM -3% | [14]; at 3.7 µM 2% | [14]; at 11.0 µM -1% | [14]; at 33.0 µM 48%
active: [1]; at 100.0 µM 97% | [3]; at 100.0 µM 99% | [4]; [17] 81% | [4]; at 100.0 µM 99% | [15]; [17] 74% | [15]; at 100.0 µM 99% | [5]; at 100.0 µM 99% | [9]; at 100.0 µM 98% | [10]; at 100.0 µM 98% | [11]; at 100.0 µM 99% | [12]; at 100.0 µM 99% | [13]; [17] 87% | [14]; at 100.0 µM 99%
